Results as given in PubChem BioAssay (EPA / NIEHS).
Activity calls are given as the source filed them. How the source made its calls: active means hit-call score of the fitted dose curve at least 0.9, where 1 is the maximum; inactive means score below 0.9.

Test: APR_HepG2_CellLoss_72hr: Apredica 72-hour HepG2 Assay for Cell Loss (AID 2282915)
Conditions: high-content imaging
Procedure: APR_HepG2_72hr is a cell-based, multiplexed-readout assay that uses HepG2, a human liver cell line, with measurements taken at 72 hours after chemical dosing in a 384-well plate.APR_HepG2_CellLoss_72hr is one of 10 assay component(s) measured or calculated from the APR_HepG2_72hr assay. It is designed to make measurements of cell number, a form of viability reporter, as detected with fluorescence intensity signals by HCS Fluorescent Imaging technology.Data from the assay component APR_HepG2_CellLoss_72hr was analyzed into 1 assay endpoint. This assay endpoint, APR_HepG2_CellLoss_72hr, was analyzed with bidirectional fitting relative to DMSO as the negative control and baseline of activity. Using a type of viability reporter, measures of all nuclear dna for gain or loss-of-signal activity can be used to understand the viability at the cellular-level. Furthermore, this assay endpoint can be referred to as a secondary readout, because this assay has produced multiple assay endpoints where this one serves a viability function. To generalize the intended target to other relatable targets, this assay endpoint is annotated to the cell cycle intended target family, where the subfamily is proliferation.
Cells were treated with dimethyl sulfoxide (DMSO) as a solvent control at a final concentration of 0.5% v/v or with compounds in DMSO with a resulting final DMSO concentration of 0.5% v/v. Compound treatment was done at concentrations of 0.39, 0.78, 1.56, 3.12, 6.24, 12.5, 25, 50, 100, and 200 uM in duplicate on each plate. Cells were treated with compounds for 1, 24, or 72 hr. Carbonyl […] m-chloro-phenylhydrazone (CCCP) and taxol were used as positive controls for mitochondrial function and cytoskeletal stability, respectively; DMSO served as the negative control for this experiment. Cells were fixed by the direct addition of 50 uL formaldehyde in Hank's Balanced Salt Solution (HBSS) to a final concentration of 3.7%. After incubation in the fixation medium for 30 min at room temperature (293-298 K), cells were rinsed twice with HBSS and treated with cell permeabilization buffer (16 uL of 0.5% Triton X-100) for 10 min at room temperature (293-298 K) before labeling. For mitochondrial membrane potential and mitochondrial measurements, pre-fixed cells were incubated with 50 uL of MitoTracker Red CMXRos (Invitrogen) at a concentration of 250 nM for 30 min before fixation. In the remaining cases, post-fixed cells were labeled by incubation with a multiplexed mixture of primary antibodies in HBSS for 60 min at room temperature (293-298 K) to detect immunoreactivity of c-Jun (1:500), phospho-histone H3 (1:100), phospho-histone H2A.x (1:200), p53 (1:400), alpha-tubulin (1:200) and Hoechst 33342 (2 ug/mL). Cells were labeled for multiplexed imaging on two separate plates: a) Hoechst 33342, MitoTracker Red, phospho-histone H3, and alpha-tubulin, and b) Hoechst 33342, phospho-histone H2A.x, and c-Jun. A final rinse with HBSS (50 uL) was performed before analysis. The primary and secondary antibodies for the proteins were phospho-histone H3 (rabbit anti-phospho-histone H3 and FITC-donkey anti-rabbit IgG), phospho-histone H2A.x (mouse anti-phospho-histone H2A.x and FITC-donkey anti-mouse IgG), c-Jun (rabbit anti-phospho-c-Jun and Cy3-donkey anti-rabbit IgG), p53 (sheep anti-p53 and Cy5-donkey anti-sheep IgG), alpha-tubulin (mouse anti-alpha-tubulin and Cy5-donkey anti-mouse IgG). These antibodies are available as the CellCiphr HepG2 assay kit (Millipore).Digital images of each well were captured using a Cellomics ArrayScan VTI (Thermo Scientific Cellomics) (0.8 NA objective, 0.63x optical coupler, and XF-93 filter set) at 20x magnification. The images were acquired using the autofocus feature of the ArrayScan instrument, which entails the following steps. First, the camera focuses on channel 1 (Hoechst 33342), where nuclei are identified. Second, a Z offset of 1 um is used for capturing mitochondria (MitoTracker Red). […]

| Compound | AC50 | outcome |
| --- | --- | --- |
| COCCOc1cc2cc(C(=O)NC3CCN(C(C)C)CC3)n(CC(=O)Nc3ccc(Cl)cn3)c2cn1 | 93.1 µM (active) |  |
| Cc1ccc(N)cc1O | 10.5 µM (active) |  |
| COc1ccc(/C=C/S(=O)(=O)NC(=O)c2ccc(C)cc2Cl)cc1 | 57.3 µM (active) |  |
| CN(C)c1ccc(N=NS(=O)(=O)O)cc1 | 71.7 µM (active) |  |
| Nc1nc2ncc(CNc3ccc(C(=O)N[C@@H](CCC(=O)O)C(=O)O)cc3)nc2c(=O)[nH]1 |  | inactive |
| CC(=O)c1ccc2c(c1)[C@H](NC(=O)c1ccc(F)cc1)[C@@H](O)C(C)(C)O2 |  | inactive |
| CC(C)c1cccc(C(C)C)c1N1C(=O)c2ccc(O)cc2C1=O | 57.7 µM (active) |  |
| COc1cccc(-c2ccc(/C=C\CN3CCCCCC3)cc2Cl)c1 | 28.6 µM (active) |  |
| COC(=O)CC(=O)OC |  | inactive |
| Cc1[nH]cnc1C[C@H]1CCc2c(C)c3ccccc3n2C1=O | 24.5 µM (active) |  |
| Oc1ccc2c(c1)-c1ccccc1C2 | 86.1 µM (active) |  |
| CCOCCOCCOCCO |  | inactive |
| C1=CCCC=CCCC=CCC1 |  | inactive |
| CC(C)(O)c1coc(S(=O)(=O)NC(=O)Nc2c3c(cc4c2CCC4)CCC3)c1 |  | inactive |
| CNS(=O)(=O)c1cc(C(=O)N2CCC(CCN3C4CCC3CC(n3c(C)nc5ccccc53)C4)(c3cccc(F)c3)CC2)c(Cl)cc1F (stereo not given) | 24 µM (active) |  |
| CC(C)=CCCC(C)=CC=O |  | inactive |
| CC(C)CC(C)(O)C#CC(C)(O)CC(C)C (stereo not given) |  | inactive |
| CC(C)=CCCC(C)CCO (stereo not given) | 0.0391 µM (active) |  |
| CC(=O)OCCC(C)C |  | inactive |
| CC(C)CCCCCCOC(=O)c1ccc(C(=O)OCCCCCCC(C)C)c(C(=O)OCCCCCCC(C)C)c1 |  | inactive |

| Compound | AC50 | outcome |
| --- | --- | --- |
| CC(O)CN(CCN(CC(C)O)CC(C)O)CC(C)O (stereo not given) |  | inactive |
| Nc1cccc(N)c1 |  | inactive |
| NC(=O)NO |  | inactive |
| CCC(C)(C)C(=O)O[C@H]1C[C@@H](C)C=C2C=C[C@H](C)[C@H](CC[C@@H]3C[C@@H](O)CC(=O)O3)[C@H]21 | 26.8 µM (active) |  |
| COCCOCCOCCOC |  | inactive |
| CCN(C(=O)c1cc(C)cc(OC[C@H](C)Nc2ccncc2)c1)C(C)C |  | inactive |
| O=c1[nH]c2ccc(S(=O)CCN3CCC(Cc4ccc(F)cc4)CC3)cc2o1 (stereo not given) | 76.1 µM (active) |  |
| COC(=O)c1c(Cl)c(Cl)c(C(=O)OC)c(Cl)c1Cl |  | inactive |
| O=C1CCCCCN1 |  | inactive |
| CN(C)c1ccc(Cc2ccc(N(C)C)cc2)cc1 | 45.2 µM (active) |  |
| Clc1nc(Cl)c(Cl)c(Cl)c1Cl | 72 µM (active) |  |
| O=C1OC(=O)C2C3C=CC(C3)C12 (stereo not given) |  | inactive |
| O=C(NS(=O)(=O)/C=C/c1ccccc1)c1ccc(F)cc1Cl |  | inactive |
| O=C(O)c1cccc(N(Cc2cccnc2)c2ccc(OC(F)F)c(OC(F)F)c2)c1 | 23.5 µM (active) |  |
| CC(C)=CCC/C(C)=C/CO | 81.1 µM (active) |  |
| O=P(OC(CCl)CCl)(OC(CCl)CCl)OC(CCl)CCl | 47.1 µM (active) |  |
| CCOCCO |  | inactive |
| CCn1nc(Cc2ccccc2)cc1C1CCN(C[C@H]2C[C@H](N(C)[C@@H](C(=O)O)C(C)C)C[C@@H]2c2cccc(F)c2)CC1 | 90.9 µM (active) |  |
| CNCc1ccc(NC(=O)c2c[nH]c3c2C(=O)CCC3)cc1 | 73.7 µM (active) |  |
| CC(C)=CCC/C(C)=C\CO |  | inactive |
